Laboratory results: PubChem BioAssay (Tox21)
Inconclusive results are not listed. Active and inactive are the calls of the source. The call rests on the fitted dose curve.

Target: Beta-2 adrenergic receptor (Homo sapiens) (UniProt P07550)
Assay: Adrenergic beta2 receptor (ADRB2) small molecule antagonists, cell-based qHTS assay (AID 1963592); further: nearly all actives have a fitted effect of over 50% in size
Settings: CHO-ADRB2 cells, isoproterenol-stimulated cAMP HTRF ratio, 0.5 h; series mostly up to 92.4 µM; activity change, negative = inhibition: at the top concentration
Description: U.S. Tox21 Program National Center for Advancing Translational Sciences [NCATS] Division of Preclinical Innovation [DPI] U.S. Environmental Protection Agency [EPA] National Institutes of Environmental Health Sciences [NIEHS] National Toxicology Program [NTP] U.S. Food and Drug Administration [FDA] Tox21 Assay Overview: Beta adrenergic receptors (Beta-ARs) belong to the G-protein coupled receptor (GPCR) superfamily, includes three subtypes - beta1, beta2, and beta3. Beta1-AR is the predominant receptor subtype expressed in the heart, and beta2-AR is expressed in the kidney, lung, blood vessel and in the heart, and beta3 is found in the adipocytes. Beta1 and 2 ARs couple to Gs protein and elevate cyclic adenosine mono phosphate (cAMP), which activates protein kinase A and leads to the downstream signaling responsible for the physiological actions. Beta-AR agonists or antagonists are the most prescribed therapeutic agents for heart failure and asthma, and these were one of the first target receptors for the rational drug design. Tox21 10K compound library was screened using the cAMP-Gs dynamic assay (Cisbio Bioassays, Shelton, CT) to identify agonists/antagonists of the Gs-coupled human adrenergic, beta2 receptor (ADRB2) in the CHO-ADRB2 cell line (Codex BioSolutions, Inc. Gaithersburg, MD), which stably over-expresses ADRB2. The principle of cAMP-Gs dynamic assay is based on HTRF technology, which facilitates the fluorescence resonance energy transfer (FRET) between donor Europium cryptate and acceptor d2-labeled cAMP. The cAMP generated within cells competes with the red acceptor, d2-labled cAMP, for binding to the monoclonal anti-cAMP-cryptate (Europium donor). An increase in intracellular cAMP leads to the disruption of FRET signal, and the signal is inversely proportional to the cAMP concentration. Propranolol HCl (Sigma-Aldrich, St. Louis, MO) was used as a positive control in the screening.
Tox21 Assay Protocol Summary: CHO-ADRB2 cells were dispensed at 1,000/well in 4uL assay medium into white/solid 1536-well plates (Greiner Bio-One North America Inc., Monroe, NC) using a Multidrop Combi dispenser (ThermoFisher Scientific, Waltham, MA). The assay plates were incubated at 37C and 5% CO2 for an overnight (18-20hr). Then positive control and test compounds dissolved in DMSO were transferred to the assay plates at 23nL using a Pintool station (Wako, San Diego, CA). Following the compound and positive control transfer, 1uL agonist-stimulation mix containing 1nM Isoproterenol HCl, 100uM IBMX and 25uM Ro-20-1724 was added to each well of the assay plates using BioRAPTR Flying Reagent Dispenser (FRD, Beckman Coulter, Brea, CA). The assay plates were incubated at room temperature for 0.5hr. Then 2.5ul each d2-labled cAMP and anti-cAMP-cryptate solutions were added separately to each well of the assay plates using an FRD and the assay plates were incubated at room temperature for 1hr. The fluorescence signal was measured at two different wavelengths (665nm and 615nm) using an Envision plate reader (Perkin Elmer, Shelton, CT). Data were expressed as the ratio of 665 nm/615 nm.
On the % scale 0 is the no-effect control and ±100 the full control effect; potency means the concentration at half of the fitted maximal effect.

Sequence of Beta-2 adrenergic receptor (Homo sapiens) (P07550 whole entry, looked up): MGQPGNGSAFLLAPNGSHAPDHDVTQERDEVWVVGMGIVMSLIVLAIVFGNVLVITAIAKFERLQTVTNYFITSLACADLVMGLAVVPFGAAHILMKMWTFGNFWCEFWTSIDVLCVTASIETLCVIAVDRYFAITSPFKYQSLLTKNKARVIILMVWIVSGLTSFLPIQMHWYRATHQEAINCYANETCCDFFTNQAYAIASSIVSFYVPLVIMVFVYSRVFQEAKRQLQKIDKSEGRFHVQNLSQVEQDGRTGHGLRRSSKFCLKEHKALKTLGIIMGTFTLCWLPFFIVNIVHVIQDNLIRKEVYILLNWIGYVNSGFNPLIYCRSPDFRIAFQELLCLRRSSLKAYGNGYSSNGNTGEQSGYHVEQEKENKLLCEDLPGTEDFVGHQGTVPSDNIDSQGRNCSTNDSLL

Row | Structure (SMILES) | activity change, negative = inhibition | Potency
1 | CC(C)[C@]12CC(=O)[C@H](C)[C@H]1C2 | 1.74% (inactive) | –
2 | CCOC(=O)CCN(SN(C)C(=O)Oc1cccc2c1OC(C)(C)C2)C(C)C | 4.44% (inactive) | –
3 | Clc1ccc2ccccc2c1 | 8.57% (inactive) | –
4 | N#CC(C#N)=NNc1cccc(Cl)c1 | -6.2% (inactive) | –
5 | Clc1cccc2ccccc12 | -10.1% (inactive) | –
6 | CCC(=O)c1ccc(Cl)cc1 | -7.71% (inactive) | –
7 | COC1=CC(=O)O[C@@H](CCc2ccccc2)C1 | -1.83% (inactive) | –
8 | Clc1ccc(C(Cl)(Cl)Cl)cc1Cl | -0.563% (inactive) | –
9 | Clc1ccccc1 | 1.16% (inactive) | –
10 | Cc1nnc(-c2ccccc2)c(=O)n1N | -6.61% (inactive) | –
11 | COc1ccc(C(=O)N2CCCC2=O)cc1 | 0.686% [at 42.5 µM] (inactive) | –
12 | CCc1ccc(C(=O)NN(C(=O)c2cc(C)cc(C)c2)C(C)(C)C)cc1 | -4.88% (inactive) | –
13 | N#Cc1c[nH]cc1-c1cccc2c1OC(F)(F)O2 | -23% (inactive) | –
14 | NNCCO | 4.56% (inactive) | –
15 | CCC(C)(C)C(=O)OC1=C(c2ccc(Cl)cc2Cl)C(=O)OC12CCCCC2 | -8.62% (inactive) | –
16 | O=S(=O)(O)C(F)(F)C(F)(F)C(F)(F)C(F)(F)F | 1.9% (inactive) | –
17 | O=C1c2ccccc2C(=O)C1C(=O)C(c1ccccc1)c1ccccc1 | 16.1% [at 42.5 µM] (inactive) | –
18 | O=C(N/N=C/c1ccc([N+](=O)[O-])o1)c1cc([N+](=O)[O-])cc([N+](=O)[O-])c1O | 0.0342% [at 42.5 µM] (inactive) | –
19 | CN(C)C(=O)Nc1cccc(OC(=O)NC(C)(C)C)c1 | 3.97% (inactive) | –
20 | CN1C(=O)[C@@H](NC(=O)c2cc3ccccc3[nH]2)N=C(c2ccccc2)c2ccccc21 | -12.6% [at 42.5 µM] (inactive) | –

Row | Structure (SMILES) | activity change, negative = inhibition | Potency
21 | CC(=O)Nc1cc([As](=O)(O)O)ccc1O | 11.3% [at 42.5 µM] (inactive) | –
22 | CC1CCC(C(C)C)C(OC(=O)c2ccccc2N)C1 (stereo not given) | 1.49% (inactive) | –
23 | CCC[CH2][Sn]([CH2]CCC)([CH2]CCC)[O][Sn]([CH2]CCC)([CH2]CCC)[CH2]CCC | – | 1680 nM (active)
24 | CC1CCCCC1NC(=O)Nc1ccccc1 (stereo not given) | -6.17% (inactive) | –
25 | CC(Cl)(Cl)[N+](=O)[O-] | -1.87% (inactive) | –
26 | O=[N+]([O-])c1ccc2ccc3cccc4ccc1c2c34 | -6.5% (inactive) | –
27 | [Cl-].[Cl-].[Cl-].[Yb+3] | 2.87% (inactive) | –
28 | COC(=O)COc1ccc(Cl)cc1Cl | -4.84% (inactive) | –
29 | CC(Cc1ccccc1)NCCCCl (stereo not given) | -8.54% [at 42.5 µM] (inactive) | –
30 | BrCCCCCCBr | -0.173% (inactive) | –
31 | C[C@]12CC[C@@H](O)C[C@@H]1CC[C@@H]1[C@@H]2CC[C@]2(C)C(=O)CC[C@@H]12 | 0.418% (inactive) | –
32 | CC/C(=N\OC/C=C/Cl)C1=C(O)CC(C2CCOCC2)CC1=O (stereo not given) | 11.6% (inactive) | –
33 | c1ccc2c(c1)OCC(C1=NCCN1)O2 (stereo not given) | 13% [at 42.5 µM] (inactive) | –
34 | Cc1ccc(C)c2ccccc12 | 0.49% (inactive) | –
35 | CC(Oc1cccc(Cl)c1)C(=O)O (stereo not given) | 0.626% (inactive) | –
36 | CC(C)(C)OC(=O)c1ncn2c1[C@@H]1CCCN1C(=O)c1c(Br)cccc1-2 | -0.577% [at 42.5 µM] (inactive) | –
37 | C[C@@H]1C[C@@H]([C@H](O)CC2CC(=O)NC(=O)C2)C(=O)[C@@H](C)C1 | – | inactive
38 | CC(c1ccc(O)cc1)(c1ccc(O)cc1)c1ccc(O)cc1 | -13.7% (inactive) | –
39 | N[C@@H](Cc1ccc(Oc2cc(I)c(O)c(I)c2)c(I)c1)C(=O)O | 6.78% [at 42.5 µM] (inactive) | –
40 | CCOP(=S)(OCC)SCSP(=S)(OCC)OCC | 12.8% (inactive) | –
